Compound activity deposited in PubChem by several laboratories.
D1 allo mod: D1 CRE-luciferase signal change, two-sided – cell-based, HEK293 D1, dopamine EC30, D1 allosteric modulator project, primary screen; D(1A) dopamine receptor (Homo sapiens), P21728; dopamine EC30 potentiation; actives deviate in either direction; B-score at 10 µM; 5.9% of 58,000 active; AID 641, 2007;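 active means luminescence count or its row- and column-corrected plate score outside the 99.7% band of the plate's sample wells, on either side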
hDAT+cocaine: changed hDAT dopamine uptake under cocaine IC80, either direction, primary screen, cocaine antagonist project, cell-based, LLC-PK1 hDAT, [14C]-dopamine uptake, MLSMR | LLC-PK1 hDAT cells, [14C]-dopamine uptake with cocaine IC80; actives deviate in either direction | B-score at 10 µM | 1.3% of 110,000 active | AID 449768, 2010;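 active means Z score or B-score, a plate-position-corrected score, falls beyond the plate's 99.7% confidence bounds, in either direction; inactive means both scores lie inside the 99.7% bounds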;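 further: scored against the spread of the other compound wells on the same plate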
HePTP inhibitor: inhibitors of human HePTP phosphatase, primary screen, biochemical, absorbance, leukemia target; Tyrosine-protein phosphatase non-receptor type 7 (Homo sapiens), P35236; recombinant HePTP phosphatase activity, OD absorbance; inhibition, % at 20 µM; 0.64% of 110,000 active; in the data active means inhibition above about 50%;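 further: plate controls were vehicle for no effect and reference inhibitor for full effect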
TNAP act DEA: human TNAP enzyme activators, primary screen, biochemical, luminescent, intermediate phosphate acceptor level. AID 813, 2007. activation factor at 20 µM. purified TNAP, CDP-star luminescence, 100 mM DEA, 30 min; stronger effect = higher value; scale: 0 levamisole-inhibited, 1 vehicle-only enzyme. 64,000 tested, under 10 active;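 active means activation factor of at least 2 at 20 µM, relative to controls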
Target sequence (P05186 whole entry, looked up): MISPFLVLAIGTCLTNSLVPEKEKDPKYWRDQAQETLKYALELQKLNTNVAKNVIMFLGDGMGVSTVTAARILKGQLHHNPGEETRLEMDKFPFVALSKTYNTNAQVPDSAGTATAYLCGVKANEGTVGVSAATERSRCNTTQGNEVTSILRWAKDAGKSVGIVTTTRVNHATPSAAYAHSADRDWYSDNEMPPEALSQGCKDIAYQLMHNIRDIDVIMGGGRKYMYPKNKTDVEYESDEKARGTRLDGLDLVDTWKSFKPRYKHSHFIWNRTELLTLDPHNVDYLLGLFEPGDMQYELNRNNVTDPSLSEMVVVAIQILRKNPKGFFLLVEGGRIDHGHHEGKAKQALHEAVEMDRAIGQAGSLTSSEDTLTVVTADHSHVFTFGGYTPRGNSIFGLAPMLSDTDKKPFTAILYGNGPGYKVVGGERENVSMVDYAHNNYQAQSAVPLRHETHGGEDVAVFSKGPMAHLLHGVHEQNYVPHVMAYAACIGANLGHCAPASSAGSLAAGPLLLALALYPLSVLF
PLAP act: PLAP enzyme activators, biochemical, luminescence, HTS; 1.2% of 96,000 active; purified PLAP enzyme, luminescent substrate read-out; stronger effect = higher value; activation fold at 20 µM; Alkaline phosphatase, placental type (Homo sapiens), P05187; in the data active means activation fold above about 2
Candida biofilm: clotrimazole potentiators killing Candida biofilms, primary screen, with clotrimazole, Alamar Blue | C. albicans biofilm + clotrimazole | inhibition, % at 6 µM | 0.14% of 85,000 active;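 active means inhibition above 20%; inactive means inhibition below 20%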;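 further: preformed 24 hr biofilms exposed to compound for 48 hr; 0% = biofilm without compound and 100% = blank killed by clotrimazole plus chlorhexidine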
* = called active by the depositor; x = no result shown. Many of the other results were omitted from the sample, so hits are more common in it than they were.

SMILES | D1 allo mod | hDAT+cocaine | HePTP inhibitor | TNAP act DEA | PLAP act | Candida biofilm
COc1ccc(N(CC(=O)Nc2cc(C)ccc2C)S(C)(=O)=O)cc1Cl | x | x | -18.3 | x | x | x
CN(C)c1ccc(/C=C2/SC(N=Nc3c(O)[nH]c4ccccc34)=NC2=O)cc1 | x | x | 59.2* | x | x | x
COc1ccc(OC)c(/C=C2/SC(=S)N(c3ccccc3OC)C2=O)c1 | x | x | 4.6 | x | x | x
CC(NC(=O)Cn1cnnn1)C12CC3CC(CC(C3)C1)C2 (stereo not drawn) | -0.881 | -3.26* | 1.0 | 0.9 | 1 | 10.5
O=S(=O)(c1ccc(Oc2ccc(S(=O)(=O)N3CCOCC3)cc2)cc1)N1CCOCC1 | -1.22 | 0.33 | 3.4 | 0.9 | 0.9 | -1.9
COc1nc(Nc2nc3ccccc3c(=O)[nH]2)nc2ccc(C)cc12 | -2.68* | x | 7.3 | 1.2 | x | 1.2
Nc1ccc2c(c1)C(=O)C(=O)c1ccccc1-2 | x | -3.21* | x | x | 0.8 | 3.2
COc1ccccc1N1CCN(Cc2cccc(OC)c2OC)CC1 | -5.25 | -0.255 | 1.0 | 1 | 1 | -1.3
COc1ccc(OCCSc2n[nH]c(N)n2)cc1 | x | -0.161 | x | x | 2.6* | x
Cn1c(=O)c2[nH]c(CNCc3ccccc3Cl)nc2n(C)c1=O | 0.0987 | 0.0865 | x | x | 2.9* | 8.1
CC(C)(C)c1cc(N2C(=O)C(=O)/C(=C(\O)c3ccccc3)C2c2ccc(Cl)cc2)no1 (stereo not drawn) | x | x | 1.9 | x | x | x
O=C1NN(c2ccccc2)C(=O)/C1=C/c1cccn1-c1ccc([N+](=O)[O-])cc1 | x | x | 102.8* | x | x | x
Cc1ccc(C(C)C)c(OCc2nnc(NC(=O)c3ccc(Cl)cc3Cl)s2)c1 | x | x | 10.2 | x | x | x
CC(NC(=O)CN1CCCC1)C12CC3CC(CC(C3)C1)C2 (stereo not drawn) | x | -5.55* | x | x | 0.8 | 7.1
O=C(CN1CC[n+]2c(-c3cccs3)csc21)c1ccccc1 | x | x | 3.6 | x | x | x
O=C(CSc1nc2ccccc2[nH]1)NCCCn1ccnc1 | 0.477 | -1 | 4.1 | 1 | 2* | -1.4
Cc1c(NC(=O)CN2C(=O)/C(=C/c3ccccc3Cl)SC2=S)c(=O)n(-c2ccccc2)n1C | x | x | -16.2 | x | x | x
Cc1[nH]c(=O)c(C#N)c2c1CSC(C)(C)C2 | x | -2.49* | x | x | 0.9 | 4.0
CCCOc1ccc(-c2ccc(-c3noc(CC)n3)cc2)cc1 | x | x | -1.6 | x | x | x
CC(C)(C)c1cnnn1-c1ccc(C=O)cc1 | x | -2.73* | 5.8 | x | x | -1.3
COc1ccccc1N1C(=O)CC(S/C(N)=N/N=C(\C)c2ccc(F)cc2)C1=O (stereo not drawn) | x | x | 6.6 | x | x | x
O=c1c2ccccc2nc(CSc2ncnc3nc[nH]c23)n1-c1cccc(C(F)(F)F)c1 | x | 0.266 | x | x | 2.1* | -1.3
O=C(Cc1ccccc1)NCC1COc2ccccc2O1 (stereo not drawn) | x | -0.000306 | 8.3 | x | x | 2.5
CC(C)Nc1nc(Cl)nc(NNC(=O)C(C)Oc2ccccc2)n1 (stereo not drawn) | x | -0.245 | x | x | 2.2* | x
Cc1ccc(-c2csc3nnc(SCC(=O)N4CCN(Cc5ccccc5)CC4)n23)cc1 | 0.143 | -0.0507 | 5.8 | 1 | 1.5 | 4.0
SMILES | D1 allo mod | hDAT+cocaine | HePTP inhibitor | TNAP act DEA | PLAP act | Candida biofilm
CC(=O)c1cccc(NC(=O)NC(C)c2ccncc2)c1 (stereo not drawn) | x | -0.445 | 7.0 | 0.9 | 2.2* | 3.8
CCOC(=O)C(=CNc1cc(C)nn1-c1ccccc1)C(=O)OCC | x | 2.21* | x | x | 1.3 | 0.3
Cc1csc(NC(=O)c2cc3c(s2)-c2ccccc2OC3)n1 | -1.92 | -0.933 | 14.5 | 0.8 | 1.1 | -1.8
CCOC(=O)c1sc(N(C)C)nc1-c1ccccc1 | x | -0.31 | x | x | x | 8.4
Oc1[nH]c2ccccc2c1C=Nc1ccc2c(c1)OCO2 | -4.37* | -0.419 | 4.2 | 0.8 | 0.9 | x
CCOC(=O)c1c(NC(=O)c2ccc(OC)cc2)sc(C(=O)Nc2ccccc2C(F)(F)F)c1C | x | x | -4.1 | x | x | x
O=C(Nc1cccc(-c2csc(-c3ccccc3)n2)c1)c1cccs1 | x | 1.52 | x | x | 0.7 | 4.9
CCOc1ccc2nc(NC(=O)C(CCSC)NS(=O)(=O)c3cccs3)sc2c1 (stereo not drawn) | -0.243 | -0.577 | -7.1 | 1 | 2.4* | 11.6
CC(=O)c1c(C)[nH]c(C(=O)N2c3ccccc3CC2C)c1C (stereo not drawn) | 0.0313 | 0.921 | 6.2 | 0.9 | 1.3 | 27.2*
CCCC(=O)c1c(NCc2ccccc2)cc(C)oc1=O | x | x | -9.8 | x | x | x
O=C(Nc1ccccc1C(F)(F)F)N1CCC(n2c(=O)[nH]c3ccccc32)CC1 | 0.0494 | 0.0863 | 3.9 | 0.9 | x | x
CCOc1ccc(/C=C2/C(=O)NN(c3ccccc3)C2=O)cc1 | x | x | -12.6 | x | x | x
CSc1ccc(/C=C(/NC(=O)c2ccccc2)C(=O)N2CCOCC2)cc1 | x | x | 0.4 | x | x | x
Cc1ccc(S(=O)(=O)NC(C)(C)CSc2nnc(Nc3ccccc3)s2)cc1 | x | -8.11* | x | x | 0.9 | 4.8
Nc1c(C(=O)NCCN2CCOCC2)c2nc3ccccc3nc2n1-c1cccc(F)c1 | -0.0618 | 0.639 | 5.2 | 1.1 | 2* | x
N/C(=N/OCC(=O)Nc1ccc(F)cc1)c1nonc1N | x | x | -0.3 | x | x | x
Clc1ncnc2scc(-c3ccccc3)c12 | x | -0.172 | x | x | 0.9 | x
CCN(CC)c1ccc(/C=C2/SC(=S)N(CNc3cccc(C)c3)C2=O)cc1 | x | x | -14.1 | x | x | x
CCOC(=O)c1ccc(N2NC(=O)/C(=C/c3cc(OC)c(O)c(OC)c3)C2=O)cc1 | x | x | 89.0* | x | x | x
Cc1ccc(S(=O)(=O)Nc2ccnc3ccccc23)cc1 | x | -8* | x | x | 1 | 3.3
O=C(CN(CCc1ccccc1)C(=O)Cn1nnc(-c2cccs2)n1)NCc1ccco1 | x | 0.537 | -6.6 | 1 | 0.9 | -4.5
Cc1ccc2[nH]c(=O)c(C3C(C#N)=C(N)Oc4c3ccc3cccnc43)cc2c1 (stereo not drawn) | x | 1.45 | x | x | 2.2* | 10.4
N#C/C(=C/c1cccc(C(F)(F)F)c1)C(=O)Nc1ccc(Cl)cc1 | x | x | -7.4 | x | x | x
Clc1ccc(Cn2cc(/C=N/n3cnnc3)c3ccccc32)cc1Cl | x | x | 5.7 | x | x | x
Cc1ccc(Cl)c(OCCCCN2CCCCC2)c1 | x | x | -2.7 | x | x | x
O=C(Nc1ccc(Cc2ccncc2)cc1)C1CCC(N2C(=O)C3CC=CCC3C2=O)CC1 (stereo not drawn) | x | 0.295 | x | x | 1.1 | 4.9
O=c1c2c(-c3ccccc3)csc2nc2n1CCC2 | 0.101 | 1.63 | 0.1 | 0.8 | 0.7 | 3.3
CC1=CC(C)(C)N2C(=O)C3(N=C(N)NC(Nc4ccccc4)=N3)c3cc(C)cc1c32 (stereo not drawn) | -2.09 | 0.246 | 11.9 | 1.1 | 2.1* | 8.0
CN1C(=O)/C(=C\c2ccc(OC(=O)c3cccc(Br)c3)cc2)SC1=S | x | x | 9.0 | x | x | x
COc1ccc(/C=C2\SC(=O)N(CCC(=O)N3CCOCC3)C2=O)cc1OC | x | x | 103.6* | x | x | x
